Measurements: PubChem BioAssay AID540356 (Broad Institute, 2011)
About 360 (14%) of roughly 2,500 compounds were called active.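 How the source made its calls: active means signal-lowering compounds whose fitted half-maximal concentration AC50 is no higher than ten times their top tested concentration; inconclusive means flat curve with 30 to 70% inhibition, or poor fit; inactive means flat within 30%, signal increase, or AC50 above limit.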 Only a sample is shown.

Assay: non-specific inhibitors of H2O2 luminol chemiluminescence – biochemical, luminescence, no ALR or DTT, cherry-pick, artefact control for ALR inhibitor project, dose response (AID 540356)
Details: HRP/H2O2 luminol luminescence counterscreen; series mostly up to 10 µM

Compound	AC50
N#Cc1cnn(-c2ccccc2)c1NC(=O)CN1CCN(c2ccccc2)CC1	inactive
CC1CC/C(=N/Nc2ccccc2)C(=O)N1 (stereo unspecified)	inactive
Nc1ccc(-c2nc3ccccc3[nH]2)cc1	inactive
Nc1ccc(-c2nc3cc(N)ccc3s2)cc1	inactive
COc1ccc(/C=N/Nc2nc3ccccc3[nH]2)cc1OC	inactive
Cc1ccc(CN2CCSc3ccc(C(=O)NCCCN4CCN(C)CC4)cc32)cc1	inactive
O=C(NCC(c1cccnc1)N1CCN(c2ccc(F)cc2)CC1)c1ccco1 (stereo unspecified)	inactive
O=C(CN1CCN(c2ccccc2)CC1)Nc1ccccc1Cl	inactive
Oc1ccccc1N1CCN(c2nnnn2-c2ccccc2)CC1	inactive
CC(=O)c1ccc(S(=O)(=O)Nc2cccc(S(=O)(=O)NC3=NCCC3)c2)cc1	inactive
COc1cccc(/C=N/n2c(-c3cc(C)[nH]n3)n[nH]c2=S)c1OC	inactive
CCn1c(/C=C/c2ccc(O)cc2)nc2ccccc2c1=O	inactive
COc1ccc(C2CC(c3ccccc3)=NN2c2ccccc2)c(C(=O)O)c1OC (stereo unspecified)	inactive
CC(=O)N1CCN(c2ccc(NCc3cccc4ccccc34)cc2)CC1	inactive
CC(C)(C)c1ccc(Oc2ccc(NC(=O)CCCC(=O)O)cn2)cc1	inactive
CCCCN(C)S(=O)(=O)c1ccc(C(=O)Nc2nnc(-c3ccco3)o2)cc1	inactive
CCc1ccc(-c2csc3[n+]2CCN3C(C)=O)cc1	inactive
CSCc1ccc(C(=O)NC(C)c2ccc(-n3ccnc3)cc2)cc1 (stereo unspecified)	inactive
Clc1c(CSc2nc3ccccc3o2)nc2ccccn12	inactive
N#CC1=C(N)n2c(s/c(=C\c3cccs3)c2=O)=C(C#N)C1c1cccs1 (stereo unspecified)	inactive
Cc1ccc(S(=O)(=O)NN2C(=O)/C(=C/c3cccnc3)SC2=S)cc1	inactive
c1ccc(CNc2ncnc3sc4c(c23)CCCC4)nc1	inactive
CC(=O)N1CC[n+]2c(-c3ccc(Cl)cc3)csc21	inactive
COc1ccc(/C=N/NC(=O)c2ccncc2)cc1CN1CCN(c2ccc(F)cc2)CC1	inactive
CC(=O)NC(C)C(c1cccs1)N1CCN(c2ccccc2)CC1 (stereo unspecified)	inactive

Compound	AC50
Oc1cc(O)cc(/C=C/c2ccc(O)c(O)c2)c1	5.21 µM (active)
O=C(NCC(c1ccco1)N1CCc2ccccc21)c1ccccc1F (stereo unspecified)	inactive
CCN(CC)c1ccc(/C=N/NC(=O)CC(C)C)cc1	inactive
Cc1c(Br)c(=O)oc2c(Br)c(O)c(O)cc12	7.79 µM (active)
COc1ccccc1N1CCN(C2CCCN(C(=O)CCc3c(C)noc3C)C2)CC1 (stereo unspecified)	inactive
CCc1cc(C(=O)c2ccc(OC)cc2)c(NC(=O)CC(C)(C)CC(=O)O)s1	inactive
Cn1c(CNS(=O)(=O)c2ccc(Br)cc2)n[nH]c1=S	inactive
CCN(CC)c1ccc(C(=O)N/N=C(\C)c2ccc(O)cc2)cc1	inactive
CCc1[nH]nc(C(=O)N2CCCC(Nc3ccc(C(C)C)cc3)C2)c1C (stereo unspecified)	inactive
O=C(NCCc1ccc(O)cc1)c1ccc(Cl)cc1	inactive
O=C(Nc1ccccc1N1CCCC1)c1cccnc1	inactive
COc1ccccc1-c1cc(-c2ccc(O)cc2)nc(N)c1C#N	inactive
CC(=O)N1CCN(C(=S)c2ccc(N(C)C)cc2)CC1	inactive
CC(C)=NNc1nc(-c2ccc(N3C(=O)CCC3=O)cc2)cs1	6.32 µM (active)
N#CCC(=O)Nc1ccc(C(=O)NCc2cccc(Cl)c2)cc1	inactive
CCCCCCCc1c(C#N)c(N)[nH]c(=S)c1C#N	inactive
COc1cccc(-c2noc(Cn3nc(C)c([N+](=O)[O-])c3C)n2)c1	inactive
Cc1ccc(NCCC(=O)c2cccs2)cc1C	inactive
COc1ccc(O)c(-c2cc(-c3ccccc3[N+](=O)[O-])[nH]n2)c1	inactive
CNC(=O)c1cc(Nc2nnc(-c3ccc(O)cc3)c3ccccc23)ccc1OC	inactive
COc1ccc2[nH]c(=S)[nH]c2c1	inactive
O=C1CCCN1CCCNc1ncnc2c1[nH]c1ccc(Cl)cc12	inactive
COc1ccc(C)cc1NC(=O)c1cc2c(CO)cnc(C)c2oc1=N	inactive
S=c1[nH]nc(C2CCCCC2)n1/N=C/c1ccccn1	inactive
Nc1cccc(-c2cn3cccnc3n2)c1	4.52 µM (active)

Compound	AC50
Cc1cc(C)nc(NN2C(=O)/C(=C/c3ccc(O)cc3)SC2=S)n1	inactive
CC(C)(C)c1cc(-c2n[nH]c(=S)n2-c2ccccc2F)n[nH]1	inactive
C/C(Cl)=C\Cn1c(Nc2ccccc2)nc2c1c(=O)n(C)c(=O)n2C	inactive
O=C(NNc1cccc(Cl)c1)c1cccnc1Cl	6.88 µM (active)
COc1cccc(OC)c1C(=O)N1CCN=C1SCc1cccnc1	inactive
CC(=O)Nc1ccc(S(=O)(=O)Nc2ccc(Nc3ccccc3)cc2)cc1	inactive
Cc1cc(N2CCN(c3ccccc3)CC2)n2ncnc2n1	inactive
COc1cc(-c2nc(=S)[nH][nH]2)cc(OC)c1OC	3.9 µM (active)
Nc1ccc2nc(-c3ccccc3)[nH]c2c1	9.02 µM (active)
COc1ccc(NC2CCCN(C(=O)c3cn(C)c4ccccc34)C2)cc1 (stereo unspecified)	inactive
Cc1ccc(CS(=O)Cc2ccc(C(=O)N3CCN(c4ccccc4)CC3)o2)cc1 (stereo unspecified)	inactive
COc1cc(OC)cc(-c2cn[nH]c2N)c1	inactive
Oc1ccc(/C=N/N=C/c2ccc(O)cc2)cc1	inactive
COc1cc(/C=N/NC(=O)c2cccc([N+](=O)[O-])c2)cc(OC)c1O	inactive
O=C(NC1CCCCC1)N1CCN(c2ccc(Cl)cc2)CC1	inactive
CCCc1ccc(-c2cc(N)n[nH]2)cc1	inactive
c1csc(-c2nc3ccccn3c2NC2CCCCC2)c1	inactive
COC(=O)C1C(C(C)C)N(c2ccccc2)OC1(C)O (stereo unspecified)	inactive
Cc1cc(C(=O)Nc2nnc(-c3ccccc3)s2)no1	inactive
COC(=O)[C@H](Cc1ccccc1)NC(=O)N1CCN(c2ccccc2)CC1	inactive
Oc1ccc(C2CNCCc3c2cc(O)c(O)c3Cl)cc1 (stereo unspecified)	5.92 µM (active)
CCN(CC)c1ccc(NC(=O)CN2CCN(c3nc(C)cc(C)n3)CC2)cc1	inactive
COc1ccc(N2CCN(S(=O)(=O)c3cccc4cccnc34)CC2)cc1	inactive
COc1cc(/C=N/N2CCCCC2)cc([N+](=O)[O-])c1O	inactive
Cc1c(Cl)c(-c2n[nH]c(=S)n2-c2ccccc2)nn1C	inactive

Compound	AC50
Nc1ccc2nc(NC(=O)C3CCCCC3)sc2c1	inactive
CCn1c(-c2cc(OC)c(OC)c(OC)c2)n[nH]c1=S	inactive
COc1cc(OC)cc(C(=O)Nc2ccc(S(=O)(=O)Nc3cc(C)nc(C)n3)cc2)c1	inactive
Cc1ccc(CN2CCN(/N=C/c3ccc(O)c(O)c3)CC2)cc1	inactive
CC(=O)Oc1ccc(-c2cccc(C(=O)N(C)c3ccc(O)cc3)c2)cc1	inactive
COc1ccc(Cc2nc3ccccc3n2CC(=O)N/N=C/c2ccc(O)cc2)cc1OC	inactive
CCN(CC)c1ccc(NC(=O)c2ccc(Br)o2)c(C)c1	inactive
O=C1CC(=O)N(c2ccccc2)N1c1ccccc1	inactive
CN(C)c1ccc(CN(C(=O)c2ccccc2Br)C2CCS(=O)(=O)C2)cc1 (stereo unspecified)	inactive
CC(=O)Nc1ccc(N2C(=O)CSC2c2ccccc2)cc1 (stereo unspecified)	inactive
Cc1ccc(S(=O)(=O)Nc2ccc(N(C)C)cc2)cc1	inactive
Cc1ccc(N2CCN(C(=O)CNS(=O)(=O)c3ccc(Br)s3)CC2C)cc1 (stereo unspecified)	inactive
COc1cc(/C=N/NC(=O)c2cc(-c3ccc4c(c3)OCO4)n[nH]2)ccc1O	inactive
O=c1[nH]c(/C=C\c2cccc(Cl)c2)nc(O)c1[N+](=O)[O-]	inactive
Cc1ccc(N/N=C2/CCCNC2=O)cc1	inactive
Cc1ccc(C2SCC(=O)N2c2ccccc2)cc1 (stereo unspecified)	inactive
Cc1ccc(NC2CCCN(C(=O)CCc3scnc3C)C2)cc1C (stereo unspecified)	inactive
N/C(=N/O)c1ccccc1N1CCC(Cc2ccccc2)CC1	inactive
COc1cc(/C=N/Nc2nc3ccccc3[nH]c2=O)ccc1O	inactive
Cc1cccc(C2CN(C)CCc3c2cc(O)c(O)c3Cl)c1 (stereo unspecified)	8.78 µM (active)
COc1ccc(NCC(=O)N/N=C/C2CCCCC2)cc1	inactive
c1ccc(NNC2=NCCCCC2)cc1	6.06 µM (active)
COc1c(F)c(F)c(C(=O)O)c(Nc2ccc(C)cc2C)c1F	inactive
CC[C@@H](C)[C@H](NC(=O)Cc1c(C)c2cc3c(C)coc3c(C)c2oc1=O)C(=O)O	inactive
Cc1ccn2c(NC(C)(C)C)c(-c3cccs3)nc2c1	inactive

Compound	AC50
Cc1cc(C(=O)NNc2ccccc2F)no1	8.51 µM (active)
Oc1ccc(O)c(-c2cnns2)c1	5.54 µM (active)
O=C(Cc1ccc(Cl)cc1)N1CCN(c2ccccc2)CC1	inactive
CN(C)c1ccc(CNS(=O)(=O)c2ccc3c(c2)NC(=O)CS3)cc1	inactive
O=C(Nc1ccc(N2CCCCC2)cc1)c1cccnc1	inactive
NC(=O)c1ccc(CSc2nc3ccccc3s2)cc1	inactive
CC(C)(C)c1ccc(-c2nc3cc(N)ccc3o2)cc1	inactive
O=C1CSC(=S)N1c1ccc(O)cc1	inactive
Cc1cccnc1Nc1nc(-c2ccc(O)cc2O)cs1	inactive
O=C1CCC(=O)N1CNc1ccc(Oc2ccccc2)cc1	inactive
COc1ccc(-c2n[nH]c(=S)n2Cc2ccco2)cc1	inactive
CCc1ccc(CNc2ccc(N3CCN(C(C)=O)CC3)cc2)cc1	inactive
O=C(NNS(=O)(=O)c1ccc(F)cc1)c1cc2ccccc2cc1O	inactive
Oc1cccc(Nc2c3ccccc3nc3ccccc23)c1	inactive
O=C(N/N=C\c1cccc(Cl)c1)c1ccc(Cn2cccn2)o1	inactive
Cc1ccc(-n2c(-c3ccc(Cl)cc3)n[nH]c2=S)c(C)c1	inactive
S=c1[nH]nc(-c2ccco2)n1Cc1ccccc1	inactive
Cc1nc(SCc2cccnc2)[nH]c(=O)c1C	inactive
COc1cc(/C=N/Nc2ccc([N+](=O)[O-])cn2)cc(OC)c1O	inactive
COc1ccccc1NS(=O)(=O)c1cc([N+](=O)[O-])ccc1N/N=C/c1c[nH]c2ccccc12	inactive
S=c1nc(-c2cccc(Cl)c2)[nH][nH]1	inactive
